PubChem BioAssay AID2685 (National Center for Advancing Translational Sciences (NCATS), 2010)
Hit rate of the full screen: of about 320,000 compounds, about 2,100 (0.66%) were called active. Roughly 53% stayed inconclusive and do not appear here. Calls come from the whole dose curve; as a rule, active = well fitted inhibition curve with a large enough effect in the signal ratio, with a control signal flat (not every such curve was filed as active); inconclusive = small, poorly fitted or top-dose-only effect, or effect the other way, or a change in a side signal; inactive = flat fitted curve, though single readings scatter; the % refers to the signal ratio. What follows is part of a selection rich in actives, with near analogues and random picks from the rest.

Test: qHTS Assay for Lipid Storage Modulators in Drosophila S3 Cells;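 for cell number change: cells counted by Cell Tracker Red CMTPX staining in the red channel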; for lipid storage change, negative = inhibition: % is set by controls: 0 for no effect and ±100 for the full control effect
Conditions: BODIPY lipid droplet fluorescence, 18-24 h, cells fed with added oleic acid; cell number change: measured here: cell count max response; series mostly up to 46.1 µM; lipid storage change, negative = inhibition: at the top concentration
Method in brief: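 Drosophila S3 cells got compounds at several concentrations plus oleic acid (400 uM solution). Laser-scanning cytometry with 488 nm excitation read lipid droplets at 500-530 nm and cells at 575-640 nm. Percent activity was relative to 20 uM Triacsin C.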
Potency is the fitted concentration of half-maximal effect.

SMILES | lipid storage change, negative = inhibition | cell number change [%] | outcome | Potency
O=C(CN1C(=O)C(=O)N(C2CCCC2)C1=O)NCCc1ccc(Cl)cc1Cl | – | -0.378 | – | 4.11 µM (active)
CCOc1ccccc1OCCn1ncc2ccc(OC)c(OC)c2c1=O | -3.25% (inactive) | 16.5 | – | –
COC(=O)c1c(NC(=O)c2ccoc2C)sc(C)c1C | 28.5% (inactive) | 20.9 | – | –
COc1ccc(-c2cc(C(=O)N3CCN(c4ncccn4)CC3)c3ccccc3n2)c(OC)c1 | -1.54% (inactive) | – | – | –
O=C(CN1CCCCC1)Nc1cccc(Br)c1 | – | -14.8 | – | 23.1 µM (active)
Cc1ccc(CSCc2ccc(C(=O)NCCCN3CCOCC3)o2)cc1 | -1.21% (inactive) | – | – | –
COc1ccc(N2CCN(C(=O)CN3C(=O)NC(C)(C4CC4)C3=O)CC2)cc1 (stereo unspecified) | 8.91% (inactive) | -22.3 | – | –
CN(C)S(=O)(=O)N1CCC(Oc2cccc(C(=O)NC3CCCCCC3)c2)CC1 | – | – | inactive | –
COc1ccc(-n2c(=O)cc(N3CCN(Cc4ccccc4)CC3)[nH]c2=O)cc1 | -0.394% (inactive) | -3.15 | – | –
Cc1cccc(NC(=O)CCNC(=O)c2ccccc2Cl)n1 | 12.1% (inactive) | – | – | –
Nc1ccc(-c2nnc(-c3ccccc3)o2)cc1 | – | – | – | 18.4 µM (active)
CCOc1ncccc1C(=O)Nc1cccc(S(=O)(=O)N2CCCCC2)c1 | 25.8% (inactive) | -15 | – | –
O=C(NCc1ccccc1F)c1cccc(S(=O)(=O)N2CCCCCC2)c1 | -28% (inactive) | 6.02 | – | –
O=C(O)/C=C/C(=O)NC1CCC(CC2CCC(NC(=O)/C=C/C(=O)O)CC2)CC1 (stereo unspecified) | 5.98% (inactive) | 16.5 | – | –
CC(=O)Nc1ccc(OCC(O)Cn2c3ccccc3c3ccccc32)c(C)c1 (stereo unspecified) | -3.13% (inactive) | -16.4 | – | –
N/C(=N\OC(=O)/C=C/c1ccccc1)c1ccccn1 | 2.94% (inactive) | – | – | –
Nc1c(Cl)c(Cl)nc(C(=O)OCC(=O)NC2CCCCC2)c1Cl | – | -8.54 | – | 9.2 µM (active)
O=C(Nc1cccc(O)c1)c1ccc(NC(=O)C2CCCO2)cc1 (stereo unspecified) | – | -1.32 | inactive | –
COc1cc(C#N)ccc1OCC(=O)NCc1cccs1 | – | – | inactive | –

SMILES | lipid storage change, negative = inhibition | cell number change [%] | outcome | Potency
CCn1nc(NS(=O)(=O)c2ccccc2)c2cc3cccc(C)c3nc21 | – | -3.04 | inactive | –
O=C(CC1C(=O)NCCN1Cc1cccc(F)c1)NC1CCCCC1 (stereo unspecified) | -0.615% (inactive) | 13.2 | – | –
COc1ccc(NC(=O)COc2ccc3c(c2)CCC3)cc1 | – | – | – | 8.2 µM (active)
O=C(Oc1ccc(N(C(=O)c2ccncc2)S(=O)(=O)c2ccc(F)cc2)cc1)c1ccncc1 | – | – | inactive | –
CC(=O)CSc1cc(-c2ccccc2)nc2ncnn12 | 1.07% (inactive) | -21.4 | – | –
O=C(Cn1nc2ccccc2n1)N/N=C/c1ccc(F)cc1 | 14.4% (inactive) | -8.94 | – | –
CCOc1ccccc1NC(=O)CSc1n[nH]c(N)n1 | 7.41% (inactive) | 13.9 | – | –
Cc1nn(CC(=O)OCC(=O)Nc2c(C(C)C)cccc2C(C)C)c(C)c1[N+](=O)[O-] | -9.28% (inactive) | 13.1 | – | –
CC(=O)Nc1ccc(C(=O)NNC(=O)c2ccc(Cl)cc2)cc1 | – | – | inactive | –
O=[N+]([O-])c1ccc(-c2ccc(/C=N/Nc3nc(N4CCCC4)nc(N4CCCC4)n3)o2)cc1 | – | -13 | inactive | –
CCCS(=O)(=O)Nc1cccc(-c2ccc3nnc(C)n3n2)c1 | 5.14% (inactive) | 7.15 | – | –
CCCN(C(=O)c1ccc([N+](=O)[O-])c(C)c1)c1c(N)n(Cc2ccccc2)c(=O)[nH]c1=O | -11% (inactive) | -21.6 | – | –
COc1cccc2oc3ccc(C#Cc4ccccn4)cc3c(=O)c12 | – | -5.09 | – | 0.731 µM (active)
CC(=O)N(CCCN(C)C)Cc1ccccn1 | -10.4% (inactive) | 6.64 | – | –
CCN(C(=O)COC(=O)c1ccc(Cl)c(N)c1)C1CCS(=O)(=O)C1 (stereo unspecified) | – | 6.77 | inactive | –
CC(C)(C)OC(=O)Cn1c(=O)cnc2ccccc21 | -0.847% (inactive) | 6.02 | – | –
O=C(CCCc1ccccc1)N1CCc2ccccc21 | – | 4.72 | inactive | –
CCOC(=O)c1[nH]c(C)c(C(=O)NC2CCCCC2)c1C | 2% (inactive) | -4.45 | – | –
Cc1cc(NC(=O)CSc2nc(C(C)(C)C)nc3ccccc23)no1 | -21.1% (inactive) | -18 | – | –

SMILES | lipid storage change, negative = inhibition | cell number change [%] | outcome | Potency
COCC(C)N1CCC(n2nccc2NC(=O)c2ccc3c(c2)OCO3)CC1 (stereo unspecified) | 17.5% (inactive) | 11.7 | – | –
COc1ccccc1CNS(=O)(=O)c1c(C)[nH]c(C)c1C(=O)N1CCCCC1 | – | -19.3 | – | 18.4 µM (active)
CCOC(=O)C1=C(C)NC(C)=C(C(=O)OCC)C1C(=O)OCC(=O)NC1(C#N)CCCCC1 | 18.2% [at 0.0737 µM] (inactive) | – | – | –
CCCOc1ccc(/C=C2\SC(N)=NC2=O)cc1OC | 9.06% (inactive) | 8.06 | – | –
O=C(NCCN1C(=O)S/C(=C\c2cccnc2)C1=O)c1ccc([N+](=O)[O-])s1 | -4.61% (inactive) | 0.268 | – | –
COc1ccc(/C=C(\C#N)C(=O)c2c(C)[nH]c3ccccc23)cc1OC | 24.1% (inactive) | – | – | –
Cc1ccc(-c2cc(C(=O)NC3CCCC3)no2)cc1 | 71.1% (inactive) | -1.32 | – | –
COc1ccc(C2CC(c3cccs3)=NN2C(=O)c2ccccc2)cc1OC (stereo unspecified) | -4.84% (inactive) | 0.175 | – | –
Cc1[nH]c2ccccc2c1SCCNC(=O)c1ccc(S(=O)(=O)N2CCCC2)cc1 | – | -15.8 | inactive | –
CC12CCC(=O)C=C1CCC1C2C(=O)CC2(C)C1CCC2(O)C(=O)CO (stereo unspecified) | – | -13.5 | – | 16.4 µM (active)
O=C(Nc1ccc(F)cc1)c1csc(Cc2ccccc2)n1 | – | – | inactive | –
CCCCNC(=S)N/N=C/c1sccc1C | 9.84% (inactive) | -1.93 | – | –
CC12CC3(C)CC(C)(C1)CC(C(=O)NC(=S)N1CCCC1)(C2)C3 | 0.446% (inactive) | -0.792 | – | –
O=C(NC(Cc1ccccc1)C(=O)O)c1ccccc1 (stereo unspecified) | -0.615% (inactive) | -3.84 | – | –
N=c1oc2c3c4c(cc2cc1C(=O)Nc1ccccc1)CCCN4CCC3 | – | 5.35 | – | 5.8 µM (active)
CCN(CC)CCCN1C(=O)C2C(C(=O)Nc3ccc(C(C)C)cc3)C3C=CC2(O3)C1C(=O)NC1CCCCC1 (stereo unspecified) | – | 8.06 | – | 16.4 µM (active)
O=C(NC1CCCC1)C1CCC(=O)N1C1CCCCC1 (stereo unspecified) | -0.542% (inactive) | 1.84 | – | –
CCOC(=O)N1CCN(C(=O)CSCC(=O)Nc2nc(-c3ccccc3)cs2)CC1 | -4.18% (inactive) | -8.7 | – | –
CC1CCN(CC(=O)Nc2nc(-c3ccccc3)cs2)CC1 | -4.89% (inactive) | 10.6 | – | –
